PubChem BioAssay (NCI)
About 83,000 compounds went through this panel and 20% of them were active in at least one assay; those are over-represented in the sample as a whole.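 Growth was measured after 48 h exposure to one concentration of compound in 96-well plates. Values under 10 count as active.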 Unmarked numbers belong to inactive results. Active and inactive are the calls of the source.

Key:
Experiment in all cases: NCI-60 one-dose screen, 48 h (100 = growth as untreated, 0 = no growth, -100 = all killed)
Details in all cases: 10 µM
[1] = test system: T-47D breast
[2] = test system: BT-549 breast
[3] = test system: MDA-MB-435 melanoma
[4] = test system: SW-620 colon
[5] = test system: MCF7 breast
[6] = test system: HCT-116 colon
[7] = test system: HCC-2998 colon
[8] = test system: KM12 colon

| SMILES | growth [1] | growth [2] | growth [3] | growth [4] | growth [5] | growth [6] | growth [7] | growth [8] |
| --- | --- | --- | --- | --- | --- | --- | --- | --- |
| COc1cc(-c2cc(-c3ccc(C)cc3)nc3nc(N)[nH]c(=O)c23)ccc1Oc1ccnc2cc(Cl)ccc12 | 69.6% | 112% | 85.3% | 98.2% | 51.2% | 88.8% | 79.5% | 67% |
| CC1(C)CNC(=O)N1 | 99.2% | 103% | 102% | 102% | 94.5% | 91.6% | 95.7% | 104% |
| NC1CCC(Nc2nc(NCc3ccc(-c4ccco4)nc3)c3ncn(C4CCCC4)c3n2)CC1 (centres undefined) | -11.3% (active) | -25.7% (active) | 11.4% | 7.93% (active) | 1.09% (active) | 3.79% (active) | -19% (active) | 4.05% (active) |
| COc1cccc2c1O/C(=C\c1ccc([N+](=O)[O-])s1)C2=O | 39.6% | -14.3% (active) | 48.4% | -28.6% (active) | 42.8% | -14% (active) | 89.7% | 18.3% |
| O=C(Nc1cccc(F)c1)Nc1cccc(Cl)c1 | 76.5% | 104% | 89.9% | 74% | 87.8% | 92.3% | 89.9% | 47.6% |
| CC(C)c1ncc(CO)n1Cc1c(Cl)cccc1Cl | 73.8% | 104% | 102% | 100% | 99.5% | 102% | 109% | 101% |
| O=C(O)CCCN1C(=O)NC2(C1=O)c1ccccc1-c1ccccc12 | 89.4% | 96.7% | 103% | 104% | 97.3% | 95.6% | 101% | 102% |
| COc1cc(C)c2sc3ccccc3c(=O)c2c1NCCN(C)C | 78.4% | 93.8% | 12% | 34.9% | 22.2% | 43% | 28.9% | 65% |
| O=C(NNC(=O)c1ccncc1)Nc1ccc([N+](=O)[O-])cc1 | 90.8% | 121% | 94.1% | 100% | 109% | 110% | 106% | 104% |
| Cc1cc(C(C)(C)CC(C)(C)C)ccc1OCCOCC[N+](C)(C)Cc1ccccc1 | 7.06% (active) | -99% (active) | -87% (active) | -80.6% (active) | -90.7% (active) | -97.4% (active) | -60.6% (active) | -92.5% (active) |
| Cc1ccc(NC(=O)/C=N/O)cc1C | 76.4% | 91.6% | 96.5% | 100% | 61.5% | 98.1% | 116% | 104% |
| CCCCCCOc1ccc(/C=C/C(=O)c2ccc(B(O)O)cc2)cc1 | 73.9% | 35.2% | 77.1% | 96.8% | 57.5% | 55.6% | 95.6% | 85.4% |
| CCC1(C)OC(=O)NC1=O (centres undefined) | 93.8% | 93.3% | 112% | 110% | 97.7% | 87.7% | 99% | 107% |
| CC(C)(C)c1ccc(OCCCCCCN2CCNCC2)cc1 | 34.8% | 58.7% | 68.3% | 45.9% | 17.5% | 8.35% (active) | -47.1% (active) | 51.1% |
| O=[N+]([O-])c1ccc(Br)o1 | 91.3% | 97% | 109% | 109% | 95.7% | 101% | 95% | 99.1% |
| COc1cc(-c2nc3ccccc3[nH]2)ccc1OCc1nnc(-c2ccc(Br)cc2)o1 | 68.4% | 98.4% | 81% | 102% | 53.6% | 59.9% | 102% | 69.2% |
| COc1ccc(S(=O)(=O)Nc2cc(/C=C\c3cc(OC)c(OC)c(OC)c3)ccc2OC)cc1 | 71.7% | 26.9% | -37.9% (active) | 21.3% | -9.99% (active) | 4.3% (active) | 16% | -5.35% (active) |

| SMILES | growth [1] | growth [2] | growth [3] | growth [4] | growth [5] | growth [6] | growth [7] | growth [8] |
| --- | --- | --- | --- | --- | --- | --- | --- | --- |
| COc1cc(OC)cc(-c2ccc(-c3ccc(C(=N)N)cn3)o2)c1 | -56.9% (active) | -3.57% (active) | -63.6% (active) | -90.3% (active) | -66.2% (active) | -86.5% (active) | -87.4% (active) | -11.2% (active) |
| N#C/C(=C/c1cc([N+](=O)[O-])ccc1Cl)C(N)=O | 90.4% | 96.8% | 71.5% | 46.6% | 57.3% | 10% (active) | 106% | 91.5% |
| CCOC(=O)c1cc2c(n1Cc1cccc(OC)c1)-c1oncc1CC2 | 38.9% | 28.3% | -23.5% (active) | 23% | 14.1% | 14.9% | 58.6% | 32.5% |
| CNC(=O)c1cc(Oc2ccc(NC(=O)Nc3ccc(Cl)c(OC4CCCCC4)c3)c(F)c2)ccn1 | 5.13% (active) | 72.6% | 45.3% | 62.9% | 27.8% | 11.9% | 82.6% | 26.2% |
| CCN1CCN(c2nc(NNC(=O)c3cccc(OC)c3)nc(N3CCN(C(c4ccccc4)c4ccccc4)CC3)n2)CC1 | 47.9% | 63.3% | 19.5% | 69.5% | 12.8% | 26.7% | -16.4% (active) | 25.7% |
| CN1/C(=C\C(I)C(I)C2=[N+](C)c3ccccc3C2(C)C)C(C)(C)c2ccccc21 (centres undefined) | -0.299% (active) | 13.3% | 11.8% | 16.1% | 4.83% (active) | 9.19% (active) | 12.6% | 13.2% |
| CC(C)=C1CCC(C)C/C1=N\N=C(N)N (centres undefined) | 97.4% | 107% | 101% | 103% | 92.4% | 102% | 109% | 107% |
| C[N+]1(CC2CO2)CCCCCC1 (centres undefined) | 116% | 116% | 102% | 106% | 107% | 103% | 112% | 93.9% |
| Cc1ccc(-n2nnc3c(sc4ccccc43)c2=O)cc1 | 64.2% | 81.4% | 59% | 58.6% | 81.2% | 3.11% (active) | 70.8% | 25.3% |
| O=C(OCC1OC(n2cc(C(F)(F)F)c(=O)[nH]c2=O)CC1OC(=O)c1ccc([N+](=O)[O-])cc1)c1ccc([N+](=O)[O-])cc1 (centres undefined) | 74.4% | 60.1% | 50.6% | 65.6% | 33.6% | 72.7% | 51.5% | 72.2% |
| Nc1ncncc1-c1ccc(F)cc1 | 96.7% | 111% | 102% | 114% | 110% | 108% | 109% | 110% |
| FC(F)(F)c1ccc(-c2cnc(Cl)nc2NC2CCCCCC2)cc1 | 12.4% | 52.5% | 11% | 21.5% | 20.7% | 16.5% | 67.9% | 16.5% |
| CCCCn1c(=O)[nH]c(N)c(C(c2ccc(Cl)cc2)c2c(N)[nH]c(=O)n(CCCC)c2=O)c1=O | 21% | 49.8% | 31.1% | 64.2% | 21.1% | 27.3% | 54.7% | 35.3% |
| Cn1c([N+](=O)[O-])cnc1C=C1C(=O)c2ccccc2C1=O | 65.4% | 25% | 11.8% | 29% | 37.8% | 20.7% | 88.2% | 68.3% |
| CC(Oc1ccc(Cl)cc1)c1ccccc1 (centres undefined) | 95.7% | 114% | 101% | 96.4% | 102% | 98.9% | 115% | 103% |
| COCCOC(=O)NC(=O)Nc1ccc(C(=O)c2ccc(Cl)cc2)cc1 | 16.5% | 37.8% | 6.97% (active) | 30.4% | 19.5% | 30.5% | 47.3% | 29% |
